Laboratory results taken from paper PMC7819943, “Rice protein-binding microarrays: a tool to detect cis-acting elements near promoter regions in rice”.
In all, about 68,000 sequences were measured (“fluorescence intensity (a.u.)”: median about 9,100, highest 2% from about 16,000 on). Only a selection was taken, and the highest values are over-represented in it overall.

target: OsWRKY34 (Oryza sativa, UniProt Q0JBA9 1-250); experiment: protein-binding microarray (RPBM); PBS, 2% BSA, 51.3 ng/ul salmon testes DNA, 50 uM zinc acetate, 200 nM TF, 25 C, 1 h; high values mean tight binding; conditions: protein: recombinant; tags: N-terminal polyhistidine and DsRed monomer fusion (pET32a); label: CyDye5-dUTP incorporated in the synthesized complementary strand; 3' TTTTT single-stranded linker to array surface; dsDNA, one strand shown
Sequence (Q0JBA9 entry or part of it): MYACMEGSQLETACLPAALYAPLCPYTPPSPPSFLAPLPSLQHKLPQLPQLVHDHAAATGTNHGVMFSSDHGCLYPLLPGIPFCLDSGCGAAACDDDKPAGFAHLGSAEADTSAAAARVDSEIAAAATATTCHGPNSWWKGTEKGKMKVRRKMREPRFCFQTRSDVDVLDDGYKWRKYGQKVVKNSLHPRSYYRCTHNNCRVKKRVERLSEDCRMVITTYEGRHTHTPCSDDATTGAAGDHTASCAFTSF
In short: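 In PBS with 2% BSA, salmon testes DNA and 50 µM zinc acetate, 200 nM protein was incubated on a custom Agilent array at 25 °C for 1 h and then washed off. The array had been made double-stranded by primer extension with Cy5-dUTP and blocked with 2% BSA. The proteins were transcription factors fused N-terminally to polyhistidine and DsRed, expressed in E. coli BL21-CodonPlus and purified on Ni–NTA. The binding signal is per-feature fluorescence intensity (arbitrary units) from an Axon 4000B scanner.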

Row | Sequence | binding signal
1 | CATGGGAATTTTGGTGGGATGGGGATGGAGAATTGAGCAACGGAGTCACCTAGTGCAG | 8700 fluorescence intensity (a.u.)
2 | GTATTGAGGGCTTAATCGTGGTCGTGGGATATTATTTCATCGGAGTCACCTAGTGCAG | 8390 fluorescence intensity (a.u.)
3 | AAATTTGAAGTAGTTTGACTTTGACCAAAGTCAAAACATCCGGAGTCACCTAGTGCAG | 17600 fluorescence intensity (a.u.)
4 | TATTCTGTTGTATTATGATATTATATATATTTTTCTTCGACGGAGTCACCTAGTGCAG | 8980 fluorescence intensity (a.u.)
5 | GGAGGGGCGGGGTGGCGCGGCGAGGCCGGCGACAAGGCCGCGGAGTCACCTAGTGCAG | 9130 fluorescence intensity (a.u.)
6 | TCGTTGATTTTTGACATGATGTTTGACCATTCTTATTATTCGGAGTCACCTAGTGCAG | 9750 fluorescence intensity (a.u.)
7 | TTCGGGTTTTTTTTTTGTTTATTTTGTCTTTCGCTTTTCACGGAGTCACCTAGTGCAG | 14900 fluorescence intensity (a.u.)
8 | AACTCAGTCTCAGCTCACATGATGCATCATCAGCCATGGCCGGAGTCACCTAGTGCAG | 8200 fluorescence intensity (a.u.)
9 | CTAAATGTTTAACGCCGTTGACTTTTTAAAACATATTTGACGGAGTCACCTAGTGCAG | 13400 fluorescence intensity (a.u.)
10 | GATAGGGTTAGCAGGGTGGGAAAATATATTTATTATAGTTCGGAGTCACCTAGTGCAG | 18700 fluorescence intensity (a.u.)
11 | CGTACCTTCTCTGTTGAATCTCCTGTTCGCTTTTCTGTTACGGAGTCACCTAGTGCAG | 9160 fluorescence intensity (a.u.)
12 | TGTGCCTGCCGACTCGCCCACGCAACTCCGACTCTTTCCTCGGAGTCACCTAGTGCAG | 13500 fluorescence intensity (a.u.)
13 | AAAAAATACTATCTATGTACCCCTCCGTTTCTTTTTATTTCGGAGTCACCTAGTGCAG | 8890 fluorescence intensity (a.u.)
14 | ACTGGTTTTACACATTATGTGGGCTAACTTAATACTCCTTCGGAGTCACCTAGTGCAG | 8040 fluorescence intensity (a.u.)
15 | CAATGTATTCAGGTACGCCGATTATTTGGTTGGTAGTAGTCGGAGTCACCTAGTGCAG | 11500 fluorescence intensity (a.u.)
16 | TGTTATTATTGCCGTTGTCTTTATTTTTCTTTTTTGAAAACGGAGTCACCTAGTGCAG | 9580 fluorescence intensity (a.u.)
17 | GAACCTAGAAATATTGTCTGTTTTCCTGCCGAACTGAACTCGGAGTCACCTAGTGCAG | 9900 fluorescence intensity (a.u.)
18 | CTCAGCTTCCGTTATTACCTCTGCGCACAAGTTACCGGGCCGGAGTCACCTAGTGCAG | 8720 fluorescence intensity (a.u.)
19 | GGTTTTTATGGGGTTGCTCTTTGATTTTTTTTTTCTCCTGCGGAGTCACCTAGTGCAG | 12200 fluorescence intensity (a.u.)

Row | Sequence | binding signal
20 | TTGACACCATTGACTTTTTTAAACATGTTTGACCGTTCGTCGGAGTCACCTAGTGCAG | 15100 fluorescence intensity (a.u.)
21 | CCTCTTCGAAGCCGTGAAATCTCAGCCGTCCATCCATGATCGGAGTCACCTAGTGCAG | 9040 fluorescence intensity (a.u.)
22 | AGAGGGGACTGGGGAGGGGAGGGGCGGCGCTCGCTGGCTTCGGAGTCACCTAGTGCAG | 17500 fluorescence intensity (a.u.)
23 | AGTAGGTTGTTGGTTTTGTACCTTTGGGCTCTTTGCCTTTCGGAGTCACCTAGTGCAG | 10900 fluorescence intensity (a.u.)
24 | GCTCCGTCTTCCTGCTCCAGCCGCTCGCCATAGCCCACTGCGGAGTCACCTAGTGCAG | 11100 fluorescence intensity (a.u.)
25 | GGCGGTATCGACGAAGAATCTCGGGGCGGTGGGGAGGTTTCGGAGTCACCTAGTGCAG | 17700 fluorescence intensity (a.u.)
26 | GTTTGACACTTTTAGTACGTGTTTGACCATTTGTTTTATTCGGAGTCACCTAGTGCAG | 10200 fluorescence intensity (a.u.)
27 | GCGGGGCGGTGACAACGACGGCGGTGCGGGGCGGTGGTGACGGAGTCACCTAGTGCAG | 10300 fluorescence intensity (a.u.)
28 | CCGTTTTAAAATGTTTGACACCGTTGACTTTTTAGTACATCGGAGTCACCTAGTGCAG | 26100 fluorescence intensity (a.u.)
29 | CCTTGTCTGTACTCTCTCTACTTTCCACCTCTATCCGCCTCGGAGTCACCTAGTGCAG | 9420 fluorescence intensity (a.u.)
30 | CTTAATCGGTATGGGGAGAGTGTTCTTATTGTTTCATTTACGGAGTCACCTAGTGCAG | 16800 fluorescence intensity (a.u.)
31 | AAATTTGTATAGACGTTTGCTTTTAACTTAGTCCTAAATTCGGAGTCACCTAGTGCAG | 9130 fluorescence intensity (a.u.)
32 | CCGCGGTGGGGCATGGTGGTGAGGTGGGAGGGAGGGAGCTCGGAGTCACCTAGTGCAG | 17100 fluorescence intensity (a.u.)
33 | TCAACACAGCAACGTTTCACTTTCATATCATCTGATTATTCGGAGTCACCTAGTGCAG | 8470 fluorescence intensity (a.u.)
34 | GGAGGAGCGGTGCGTGGGGTCAGCGGCCGGCGGGAGGGCACGGAGTCACCTAGTGCAG | 9670 fluorescence intensity (a.u.)
35 | GGGAGTCAAAGTAGACTTATTCTTCCCCAATCCATCTCAGCGGAGTCACCTAGTGCAG | 8330 fluorescence intensity (a.u.)
36 | CTCCAGCCGATATACATGCAGCCGCTGTCATCTTTTGTTCCGGAGTCACCTAGTGCAG | 9100 fluorescence intensity (a.u.)
37 | GTTTACCATTGCATTCCCCGGTCCACGTGCATCAGTGCATCGGAGTCACCTAGTGCAG | 9610 fluorescence intensity (a.u.)
38 | GGCCGGTAGGGGTAGAACGGTCATTTCGTGCGCGGGGAGGCGGAGTCACCTAGTGCAG | 9810 fluorescence intensity (a.u.)

Row | Sequence | binding signal
39 | GCTCTCATGGCCTCACACACCGCGCCATTGCCATCGTTTCCGGAGTCACCTAGTGCAG | 17000 fluorescence intensity (a.u.)
40 | ACACTCTCGCCGTCGCCGCCTCCTCGCCTCCGCTTACTCCCGGAGTCACCTAGTGCAG | 16700 fluorescence intensity (a.u.)
41 | TGCTCTTTTTTTCTTGATTATAACCTTCCGGGGTAGTTTTCGGAGTCACCTAGTGCAG | 8720 fluorescence intensity (a.u.)
42 | AAATGTATTTATTTTTTTTCTACTCCCTCCGCCCCTTAATCGGAGTCACCTAGTGCAG | 8590 fluorescence intensity (a.u.)
43 | TGGGTCTCTTGGGGTCGGTGGGGCGGTCGTCGTCCGTGCCCGGAGTCACCTAGTGCAG | 11400 fluorescence intensity (a.u.)
44 | CAATGACCTTTTTTTTTCCTCTCTCTGTTGCTTCCGATATCGGAGTCACCTAGTGCAG | 8500 fluorescence intensity (a.u.)
45 | TTTTTAGTACATGTTTGACCGTTCGTCTTATTCAAAAAATCGGAGTCACCTAGTGCAG | 10700 fluorescence intensity (a.u.)
46 | TAGTTGTTGTTGTTGTTATTTGTTAATTGGGCCTTGTTCACGGAGTCACCTAGTGCAG | 12300 fluorescence intensity (a.u.)
47 | ACCTCGGAAAGTACGGGGTTCTCGTCGGCTGGGTGGGTGTCGGAGTCACCTAGTGCAG | 11500 fluorescence intensity (a.u.)
48 | GAAAACCTAGGGTTAGGTTTGGTGGGGTTGGCAGCTTTCGCGGAGTCACCTAGTGCAG | 16400 fluorescence intensity (a.u.)
49 | GGGCTGTTGTGTGTGTGTTTTGCGACGTGCCGTGCTGGGCCGGAGTCACCTAGTGCAG | 8290 fluorescence intensity (a.u.)
50 | GCTGGCGCCGGAGAGAGAGAGTGGGTTGGTTGTAATAAATCGGAGTCACCTAGTGCAG | 9290 fluorescence intensity (a.u.)
51 | CTTAGGGTCGGGAAGGGGAGAGGCGGTGGCGGGCGGCTGACGGAGTCACCTAGTGCAG | 13400 fluorescence intensity (a.u.)
52 | ATCATCCCATCCCATCTCATCCGTCCATCCGCCAACTCATCGGAGTCACCTAGTGCAG | 12300 fluorescence intensity (a.u.)
53 | CCGCGGCCCAATAGCTCTTAGCCCATTGCCATCCGCCATCCGGAGTCACCTAGTGCAG | 9820 fluorescence intensity (a.u.)
54 | GCCATGAAACCTCCTTTGCTCACTGCTTTGGAACCATACTCGGAGTCACCTAGTGCAG | 9020 fluorescence intensity (a.u.)
55 | GGCGGGGTTGGGGCGGCAGGCGGCTGTGAGGTTCTTGATTCGGAGTCACCTAGTGCAG | 16100 fluorescence intensity (a.u.)
56 | TCTCCTTGATTCCCGCTTCTCACACGCATTATTTGTTTCACGGAGTCACCTAGTGCAG | 18500 fluorescence intensity (a.u.)
57 | GGTTGACCGTAGTCAACTCGCCACGTTGACTAGAACCGAGCGGAGTCACCTAGTGCAG | 17900 fluorescence intensity (a.u.)
